MRP reversal: compounds reversing MRP-mediated drug resistance; H69AR cells + 2 uM doxorubicin, CellTiter-Glo, 72 h; differential viability (reversal), % at 10 µM; 0.04% of 85,000 active; AID 602;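 active = viability drop by adding the cancer drug above about 55%, with treated viability meeting a 40% cutoff, limit read from the data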;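 also: viability without doxorubicin minus viability with 2 µM doxorubicin for each compound; larger differential means the compound sensitizes cells more to doxorubicin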
CD11b adhes inh: CD11b/CD18-fibrinogen binding inhibition; P05107+P11215; K562 CD11b/CD18 adhesion to fibrinogen, ATPlite luminescence; Mn2+ added to activate the integrin; inhibition, % at 10 µM; 0.54% of 93,000 active;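 active = primary inhibition of 50% or more at 10 µM, then 40% or more on retest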
MRP-1 activ: MRP-1 activation. H69AR cells + doxorubicin, viability rescue, CellTiter-Glo. viability increase, % at 10 µM. 0.61% of 140,000 active;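 active = viability gain under doxorubicin at or above a set limit, the compound median plus 3 SD, cut at about 4.7% in these data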;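 also: MRP-1 overexpressing cells given doxorubicin 25 µM after compound pretreatment; 18-22 h compound pretreatment then 72 h with doxorubicin before readout; 0% = doxorubicin-only wells and 100% = vehicle-treated cells without doxorubicin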
Mac1 fbg enh: enhancers of human CD11b/CD18 binding to fibrinogen | P05107+P11215 | K562 CD11b/CD18 adhesion to fibrinogen, ATPlite luminescence | activation, % at 10 µM | 0.07% of 93,000 active | AID 1499;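 active = 10 µM primary screen giving 50% or more activity, confirmed by 40% or more on retest at that dose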
Phagocytosis inh: inhibitors of macrophage phagocytosis; J774A.1 macrophage IgG-bead phagocytosis, imaging; inhibition, % at 5 µM; 0.07% of 110,000 active; AID 1029;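 active = inhibition above the mean of the plate negative controls plus 5 SD, cut at about 13% in these data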;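 also: phagocytic index as fraction of beads internalized from green versus red external bead signal; plate controls were DMSO negative control for no effect and cytochalasin-D positive control for full effect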
FAK inh: inhibitors of human focal adhesion kinase; Q05397; biochemical FAK kinase activity assay; inhibition, %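 (tested at 7 µM)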; 0.84% of 97,000 active; in the data active = inhibition above about 19%;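 also: 0% = DMSO and 100% = reference compound high control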
* = called active by the depositor; · = not tested or not shown; [ ] = another dose, or the depositor's remark. A selection: hits, their analogues and other compounds. The true share with any hit is near 1.5%.

SMILES	MRP reversal	CD11b adhes inh	MRP-1 activ	Mac1 fbg enh	Phagocytosis inh	FAK inh
COc1cc(NS(=O)(=O)c2ccc(C)cc2)ccc1-n1cnnn1	-8	-2	6.3*	1	-1	-80
O=C(CCC(=O)c1ccc(F)cc1)OC1CCOC1=O (centres undefined)	-1	6	-3	-2	1	-4
CCOc1cc(CNCc2ccncc2)cc(Br)c1OCc1ccccc1F	·	89*	1	-7	2	5
COc1ccc(OC)c(C2C(C(C)=O)=C(O)C(=O)N2Cc2cccnc2)c1 (centres undefined)	5	-2	1	2	0	3
O=C(C1=C(O)C(=O)N(Cc2ccco2)C1c1ccccc1)c1cccs1 (centres undefined)	-2	·	-2	·	·	-8
Cc1ccc2c(c1)-c1c(cnn1CC(=O)N(CCC#N)c1ccccc1)CO2	2	-10	-2	-3	0	3
Cc1ccsc1C(=O)NNC(=O)Nc1ccc(Cl)c(Cl)c1	·	2	0	2	1	6
CCCCC(CC)CNC(=O)C1C2C=CC(C2)C1C(=O)O (centres undefined)	-1	-2	-2	0	-2	-3
CC(C)CCC1CC(CSC(=N)N)OC1=O (centres undefined)	-6	11	5.1*	-3	4	0
CCNC(=O)/C(C#N)=C/c1c(N2CCN(Cc3ccc4c(c3)OCO4)CC2)nc2c(C)cccn2c1=O	·	-22	-2	-1	-5	·
CCc1ccc(C(=O)COC(=O)CNC(=O)c2ccco2)cc1	5	2	-1	0	0	·
O=C1CN(C(=O)CCCc2c[nH]c3ccccc23)c2ccccc2N1	9	9	-2	0	0	-10
COc1cc(/C=C(\C#N)c2ccccn2)ccc1OCc1ccccc1Cl	·	-5	5.9*	6	-9	·
CC(/C=C1\SC(=O)N(CCCC(=O)O)C1=O)=C\c1ccccc1	·	·	-3	·	·	·
O=C(CCSc1ccccc1)Nc1nc2c(s1)COc1ccccc1-2	1	31	-2	-3	-1	2
CC1CCN(CC(O)COc2cccc(F)c2)CC1 (centres undefined)	-4	87*	-3	-4	0	2
Cc1ccc(OCc2nc(-c3ccc(Cl)cc3)n[nH]2)cc1	8	1	5.4*	3	0	2
C=CCNS(=O)(=O)c1nc(C)c(Cl)c(C)c1C#N	1	1	-3	-2	27*	·
O=C(Cn1c(COc2ccc(Cl)cc2)nc2ccccc21)NCC(F)(F)F	·	6	5.6*	-5	-13	·
CCOC(=O)c1c(-c2ccc(C)o2)csc1NC(=O)CSc1ncn[nH]1	3	10	6.8*	-2	-2	-1
COc1ccc(C(=O)NCCn2cc(SCC(=O)Nc3nnc(C)s3)c3ccccc32)cc1	-35	·	7.9*	·	·	0
O=C(COc1ccccc1)N1CCN(S(=O)(=O)c2ccc(Cl)cc2)CC1	4	2	-1	-3	-2	-2
CCCCCOc1ccc(C2C(C(C)=O)=C(C)Nc3ncnn32)cc1OC (centres undefined)	·	12	-3	-2	-1	-3
CCOC(=O)c1csc(NC(=O)CSc2nnnn2-c2ccc(OC)cc2)n1	·	-7	-3	-5	2	-3
Cc1ccc(C=Nc2ccccc2C(N)=O)o1	·	·	-1	·	2	·
SMILES	MRP reversal	CD11b adhes inh	MRP-1 activ	Mac1 fbg enh	Phagocytosis inh	FAK inh
Cc1ccc(C(=O)/C=C/Nc2cccc(O)c2)cc1	·	91*	0	-11	0	·
Cc1c(OCC(=O)OC(C)C)ccc2c3c(c(=O)oc12)CCC3	7	4	4	7	-3	-1
Cc1cc(/C=C(\C#N)C(=O)OCC(=O)NC(=O)NC(C)(C)C)c(C)n1CCC(C)C	57*	16	-3	-3	3	1
CC[n+]1c(/C=C2\C=C(C)CC(C)(C)C2)sc2ccccc21	·	73*	-5	-6	-4	-2
Cc1cccc(NC(=O)c2ccccc2O)c1C	-12	47	-1	-6	-2	-3
Cc1ccc(-c2nnn(CC(=O)N(c3ccccc3F)C(C(=O)NCC3CCCO3)c3c[nH]c4ccccc34)n2)cc1 (centres undefined)	·	·	8.2*	·	·	5
Cc1ccc(-c2nc3ccccc3s2)cc1NC(=S)NC(=O)c1ccccc1	·	3	-2	-1	2	-3
O=C(NC1CCCC1)c1sc(=S)n2c1[nH]c(=O)c1ccccc12	-34	95*	-2	-8	1	-3
CCCOc1ccc(N2C(=O)CC(NCc3cccs3)C2=O)cc1 (centres undefined)	5	·	-3	·	·	-3
CCc1c(C)sc(NC(=O)c2cc(CC(C)C)on2)c1C#N	-20	-3	8.0*	-6	·	-5
O=C(/C=C/NNC(=O)c1ccccc1)c1ccc(Br)cc1	-28	17	6.0*	-3	2	-1
CC(C)(C)c1ccc(OCC(O)CSc2ncn[nH]2)cc1 (centres undefined)	4	-23	6.8*	-1	-1	-1
O=C1CCCc2c1[nH]c1ccccc21	-9	-5	-2	-5	-2	6
COCCn1c(C)cc(C(=O)COC(=O)c2n[nH]c3ccccc23)c1C	-4	53*	-1	-6	0	·
O=C(c1ccco1)[C@@H]1[C@@H]2C(=O)N(c3ccc(F)cc3)C(=O)[C@@H]2[C@H]2C=Cc3ccccc3N21	·	·	-4	·	-9	·
CCOCCOC(=O)COc1ccc2c(-c3ccccc3)cc(=O)oc2c1	·	·	-1	·	-11	·
Cc1cccc(NC(=O)CCC(=O)N/N=C/c2cc([N+](=O)[O-])ccc2O)c1	·	·	4.9*	·	-8	·
CC(=O)Nc1ccc(NC(=O)CSC2=NCCS2)cc1	7	-17	0	-4	3	-3
O=C(CSCc1c(F)cccc1Cl)NCc1cccnc1	·	·	0	·	5	·
Cc1cc(C)n(CCc2nc(-c3cccs3)cs2)n1	17	·	2	·	·	2
Cc1sc2ncnc(NCC(c3ccco3)N3CCCC3)c2c1C (centres undefined)	-13	-4	-4	-2	-3	8
CC(=O)Nc1ccc(S(=O)(=O)NCc2csc(C)n2)cc1	-1	·	0	·	·	-3
Cc1nn(-c2cc(N(S(C)(=O)=O)S(C)(=O)=O)c(Cl)cc2Cl)c(=O)n1C	·	·	-1	·	-2	·
CCCNC(=O)CSc1nnc(-c2ccccc2Br)n1-c1cccc(C(F)(F)F)c1	·	39	-4	-2	-9	·
Cc1ccc(-c2nn(-c3ccccc3)cc2/C=N/NS(=O)(=O)c2ccccc2)cc1	·	·	3	·	·	-1
COc1ccc(C/C(O)=C(\C#N)c2nc3ccccc3s2)cc1	-15	104*	0	-11	-1	-7
CC1CC(C)CN(C(=S)Nc2ccc(OC(F)F)cc2)C1 (centres undefined)	·	·	0	·	-3	·
Cc1ccc2nc(Nc3nc(CSc4nc5ccccc5s4)cc(=O)[nH]3)nc(C)c2c1	·	·	11*	·	-9	·

Screening results: PubChem BioAssay, several laboratories
